The sample as a whole holds a higher share of hits than the screen did.
mHTT CaM bind = mHTT-calmodulin interaction abrogation. AID 1671202. AlphaScreen His-mHTT/GST-CaM binding, luminescence. P42858. actives 3.6% (n = 190,000). inhibition, % at 15 µM;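 also: 0% = both proteins with DMSO and 100% = one protein alone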
Pf apPOL inh = Pf-apPOL DNA polymerase inhibition; Recombinant Pf-apPOL, molecular beacon fluorescence, 1.5 h; inhibition, % at 10 µM; actives 0.25% (n = 210,000)
The depositor's hits bear a star; i = inactive; · = no result given; ! = a repeat was not active. Rule as the data show it: active = inhibition above about 50%; inactive = the rest.

SMILES | mHTT CaM bind | Pf apPOL inh
Cc1ccc(C2Nc3ccc4ncccc4c3C3=C2C(=O)CCC3)cc1 (configuration not stated) | 1 | -7
Cc1ccccc1/C=C1\Sc2ccccc2N(CC(=O)NC2CCCC2)C1=O | -2 | 1
Cc1ccc(NC(=O)C2CCCN(c3nnc4cccc(C)n34)C2)cc1F (configuration not stated) | 53* | -3
O=C(Nc1ccccc1Cl)c1ccc2nc(-c3ccccn3)c(-c3ccccn3)nc2c1 | 16 | 0
COC(=O)c1cnc2nc(C)ccc2c1Nc1cccc(Br)c1 | 14 | -19
COc1cccc(-c2csc(Nc3cc(C)ccn3)n2)c1 | 32 | -4
CCNc1nc(OCC#N)nc(N2CCCCC2)n1 | 0 | -1
Cc1nc2ccccn2c1-c1csc(N)n1 | -1 | ·
CCCOc1ccc(/C=C2\C(=O)ON=C2C)cc1OC | 78* | -6
Cc1ccc2nc3c(cc(C(=O)NCCc4ccccc4)c(=N)n3Cc3ccco3)c(=O)n2c1 | 56* | -1
O=c1[nH]c2cc([N+](=O)[O-])ccc2nc1Cc1ccc(Cl)c([N+](=O)[O-])c1 | 10 | -4
CCc1cccc(NC(=O)N2CCCN(C3CCN(CC4CC4)C3=O)CC2)c1 (configuration not stated) | 12 | 2
CC(=O)Nc1ccc(NC2=C(N3CCCCC3)C(=O)c3ccccc3C2=O)cc1 | 12 | -1
Cc1ccc(C(O)=Cc2nc3cc(Cl)ccc3oc2=O)cc1 | 4 | -2
COCCc1noc(COC2CCCN(Cc3ccco3)C2)n1 (configuration not stated) | -12 | -5
CSc1ccc(CNC(=O)C2CCCN(C(=O)Cc3cccc4ccccc34)C2)cc1 (configuration not stated) | 5 | 0
CCOc1cc(CNc2ccccc2SC)ccc1OC | -10 | 4
COc1ccc(Cl)cc1S(=O)(=O)N1CCC(c2noc(-c3ccccc3C)n2)CC1 | -20 | -3
CN(C)c1ccc(Nc2c([N+](=O)[O-])cc([N+](=O)[O-])c3cccnc23)cc1 | 87* | -12
CSc1cccc2sc(N(CC3CCCO3)C(=O)c3ccc4c(c3)OCCO4)nc12 (configuration not stated) | 2 | -1
CCOc1ccc(N2CC(c3nnc(NC(=O)Cc4ccccc4C)o3)CC2=O)cc1 (configuration not stated) | 19 | -1
COc1ccc(C(=O)N2CCC(N3CCCCCC3)CC2)cc1 | -2 | -4
COc1ccc(OC)c(NC(=O)C2CN(S(=O)(=O)C3CC3)CC23CCCCC3)c1 (configuration not stated) | 15 | -2
CC1(C)CC(=O)C2=C(C1)N(c1ccc(Br)cc1F)C(N)=C(C#N)C2c1cccs1 (configuration not stated) | 52* | 6
O=C(NCCc1ccccc1Cl)c1ccc(NS(=O)(=O)c2cccs2)cc1 | 3 | -4
SMILES | mHTT CaM bind | Pf apPOL inh
CSc1cccc(NC(=O)CN(c2cccc(C)c2)S(=O)(=O)c2ccccc2)c1 | -2 | -1
O=C(Nc1cccnc1)c1ccc(Cl)cc1Cl | -1 | -2
COc1ccc(Cl)cc1/C=C/c1ccc2cccc(O)c2n1 | 52* | -7
CC(=O)Nc1ccccc1C(=O)NN | · | 7
O=C(Nc1c2c(nn1-c1ccc([N+](=O)[O-])cc1)CSC2)c1ccc(Cl)cc1Cl | 18 | -6
FC(F)(F)c1cc(-c2ccccc2)nc(NCc2cccs2)n1 | -272 | 6
CCC1CCCCN1C(=O)c1c(C)oc2ccn(Cc3ccccc3F)c(=O)c12 (configuration not stated) | 68* | 2
O=c1[nH]c2ccc(Br)cc2c(-c2ccccc2)c1CN1CCCCC1 | 100* | -3
CCCn1cc(C2=CCN(C(=O)NCc3ccc(C)cc3)CC2)c2cccnc21 | 43 | -8
O=C(O)CN1C(=O)C(=Cc2ccc(-c3cccc4c3C(=O)c3ccccc3C4=O)o2)SC1=S | 39 | 95*
Cc1cccc(OCCOCCN2CCCC2)c1C | 2 | -3
O=C(Cc1ccc(Cl)cc1)Nc1cccc(C(=O)c2ccccc2)c1 | -6 | -10
O=C(Nc1cc(-c2cccs2)nn1CCO)C1c2ccccc2Oc2ccccc21 | 58* | -4
Cc1ccc(-c2nc(C(=O)NC3CCN(Cc4ccccc4)CC3)cs2)n1C | 75* | -3
O=[N+]([O-])c1cc(O)c2ncccc2c1 | 100* | -186
COc1ccc(NC(=O)c2cc(C(C)C)n3nccc3n2)cc1 | -6 | 2
CCc1[nH]nc(-c2ccc(OC)cc2OC)c1NC(C)=O | 97* | 84*
CC(=O)CC1c2cc(F)ccc2C=C(c2ccsc2)N1c1ccc(-c2cccnc2)cc1 (configuration not stated) | 9 | 4
Cc1cc(NC(=O)c2cc3nc(-c4ccc(Cl)cc4)cc(C(F)(F)F)n3n2)no1 | 0 | 7
CCC1(CC)OC(c2c([N+](=O)[O-])cc([N+](=O)[O-])cc2[N+](=O)[O-])Nc2ccccc21 (configuration not stated) | 79* | 0
COc1cc2c(c(OC)c1[N+](=O)[O-])C=CC1(O2)N(C)c2ccccc2C1(C)C (configuration not stated) | 32 | 3
Brc1ccc(C2C=C(c3cccs3)Nc3ncnn32)cc1 (configuration not stated) | 17 | -3
COc1cccc(CNC(=O)C2CCCN(S(=O)(=O)c3ccc(Br)s3)C2)c1 (configuration not stated) | 2 | -10
Cc1ccc(Cl)cc1N1CCN(c2ncnc3c2nc2n3CCCCC2)CC1 | 99* | -5
CCCCCCOC(=O)CCN1C(=O)C(=Cc2ccc3c(c2)OCO3)SC1=S | 19 | -16
SMILES | mHTT CaM bind | Pf apPOL inh
Cc1nc2nc(CC(=O)NCc3ccccc3)nn2c(C)c1Cc1cccc(Cl)c1 | 63* | -4
N#CC1=C(SCC(=O)Nc2ccccc2)NC(=O)C(C#N)C12CCCC2 (configuration not stated) | -3 | -4
C[n+]1ccc(/C=C/c2ccc3c(c2)OCO3)c2ccccc21 | 8 | -13
CC(C)N(Cc1ccccc1)c1ncnc(N)c1[N+](=O)[O-] | 8 | 0
COc1nccnc1N1CCC(N(C)C(=O)NC2CCCC2)C1 (configuration not stated) | -3 | -2
CCC(=O)N1CCc2c(c(C(=O)NCc3ccc(F)cc3)nn2C)C1 | 18 | -6
COc1cc(OC)c2c(C)cc(=O)oc2c1C(CCN1CCCC(C)C1)c1ccc(N(C)C)cc1 (configuration not stated) | 79* | -8
CNC(=O)C1=CCN(C(=O)c2ccc(C)cc2)CC1 | 3 | -2
COc1ccc(C(=O)Nc2c3c(nn2-c2ccc(C)cc2C)CSC3)cc1 | 8 | -74
O=C(CSc1ccccn1)Nc1ccccc1[N+](=O)[O-] | 17 | -7
COc1ccc(C2=N/C(=C\c3cccc(F)c3)C(=O)O2)cc1[N+](=O)[O-] | 0 | 14
O=C(c1ccco1)N(CCCn1ccnc1)c1nc2c(Cl)cccc2s1 | 32 | 0
Cc1ccc(S(=O)(=O)N(CC(=O)NCc2cccnc2)Cc2ccc(Cl)c(Cl)c2)cc1 | 54*! | -4
Cc1ccc(N2NC(=O)/C(=C\c3cccc([N+](=O)[O-])c3)C2=O)cc1Cl | 77* | 0
Cc1ccc2[nH]c3c(c2c1)CCCC3NCCCOc1ccccc1 (configuration not stated) | 100* | 9
c1cc(-c2noc(-c3cc4ccccc4[nH]3)n2)cc(-c2ccn[nH]2)c1 | 22 | -1
COCCC1CCN(C(=O)c2ccccc2OC)CC1 | -3 | -2
